The full data set covers some 8,800 targets. This sample favours those with a hit. About 0.5% of all pairs of compound and target were hits.
Key:
Test in all cases: log2 fold change, soluble protein after heating vs DMSO (PISA); higher = thermal stabilisation; K562 lysate, 10 uM; active = over 0.2 and 3.5 SD of the protein, either way, in both replicates (recomputed)
lapatinib = compound: CS(=O)(=O)CCNCc1ccc(-c2ccc3ncnc(Nc4ccc(OCc5cccc(F)c5)c(Cl)c4)c3c2)o1 [lapatinib]
In short: (§1)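 A 30 min treatment with 10 μM compound was applied to crude K562 extract at 1 mg/mL protein in PBS pH 7.4 with 1 mM MgCl2. Heating for 3 min spanned 48°C-58°C, after which aliquots were pooled, adjusted to 0.5% NP-40 at 4°C and spun at 21,000xg for 90 min. TMTpro 16plex LC-MS/MS of the supernatant, with channel sums equalised, gave values recorded as log-two fold change in thermal stability against solvent controls, from duplicates.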

pictilisib = compound: CS(=O)(=O)N1CCN(Cc2cc3nc(-c4cccc5[nH]ncc45)nc(N4CCOCC4)c3s2)CC1 [pictilisib]
In short: as §1

crizotinib = compound: C[C@@H](Oc1cc(-c2cnn(C3CCNCC3)c2)cnc1N)c1c(Cl)ccc(F)c1Cl [crizotinib]
In short: as §1

[1] = compound: C[C@H](C1=CC=C(C=C1)C(=O)NC2=C3C=CNC3=NC=C2)N
In short: as §1

duvelisib = compound: C[C@H](Nc1ncnc2nc[nH]c12)c1cc2cccc(Cl)c2c(=O)n1-c1ccccc1 [duvelisib]
In short: as §1

gandotinib = compound: Cc1cc(Nc2cc(CN3CCOCC3)c3nc(C)c(Cc4ccc(Cl)cc4F)n3n2)n[nH]1 [gandotinib]
In short: as §1

tozasertib = compound: Cc1cc(Nc2cc(N3CCN(C)CC3)nc(Sc3ccc(NC(=O)C4CC4)cc3)n2)n[nH]1 [tozasertib]
In short: as §1

doramapimod = compound: Cc1ccc(-n2nc(C(C)(C)C)cc2NC(=O)Nc2ccc(OCCN3CCOCC3)c3ccccc23)cc1 [doramapimod]
In short: as §1

bafetinib = compound: Cc1ccc(NC(=O)c2ccc(CN3CC[C@H](N(C)C)C3)c(C(F)(F)F)c2)cc1Nc1nccc(-c2cncnc2)n1 [bafetinib]
In short: as §1

[2] = compound: Cc1cccc(CC(=O)N2CCc3c2ccc(-c2cn(C)c4ncnc(N)c24)c3F)n1
In short: as §1

nilotinib = compound: Cc1cn(-c2cc(NC(=O)c3ccc(C)c(Nc4nccc(-c5cccnc5)n4)c3)cc(C(F)(F)F)c2)cn1 [nilotinib]
In short: as §1

[3] = compound: Cc1nc(Nc2n[nH]c3c2CN(C(=O)N[C@H](CN(C)C)c2ccccc2)C3(C)C)c2sccc2n1
In short: as §1

dasatinib = compound: Cc1nc(Nc2ncc(C(=O)Nc3c(C)cccc3Cl)s2)cc(N2CCN(CCO)CC2)n1 [dasatinib]
In short: as §1

[4] = compound: Cc1ncc(-c2ccnc(Nc3ccc(S(C)(=O)=O)cc3)n2)n1C(C)C
In short: as §1

[5] = compound: Cn1cc(-c2ccc3c(c2)CCN3C(=O)Cc2cccc(C(F)(F)F)c2)c2c(N)ncnc21
In short: as §1

quisinostat = compound: Cn1cc(CNCC2CCN(c3ncc(C(=O)NO)cn3)CC2)c2ccccc21 [quisinostat]
In short: as §1

tipifarnib = compound: Cn1cncc1[C@@](N)(c1ccc(Cl)cc1)c1ccc2c(c1)c(-c1cccc(Cl)c1)cc(=O)n2C [tipifarnib]
In short: as §1

[6] = compound: NC(=O)Nc1cc(-c2cccc(F)c2)sc1C(=O)N[C@H]1CCCNC1
In short: as §1

[7] = compound: NC(=O)c1cnc(N[C@@H]2CCCC[C@@H]2N)nc1Nc1cccc(-n2nccn2)c1
In short: as §1

[8] = compound: NC1(c2ccc(-c3nc4ccn5c(=O)[nH]nc5c4cc3-c3ccccc3)cc2)CCC1
In short: as §1

Measured: log2 fold change

CIC (UniProt I3L2J0)
inactive: lapatinib -0.074 | pictilisib -0.02 | crizotinib -0.002 | [1] -0.052 | duvelisib -0.047 | gandotinib 0.006 | tozasertib 0.02 | doramapimod -0.036 | bafetinib -0.08 | [2] 0.037 | nilotinib 0.045 | [3] 0.024 | dasatinib 0 | [4] 0.001 | [5] 0.006 | quisinostat 0.027 | tipifarnib -0.087 | [6] -0.053 | [7] -0.073 | [8] 0.014

DENND6A (UniProt Q8IWF6)
inactive: lapatinib -0.077 | pictilisib -0.079 | crizotinib 0.028 | [1] -0.013 | duvelisib -0.022 | gandotinib -0.006 | tozasertib -0.038 | doramapimod 0.054 | bafetinib -0.099 | [2] 0.086 | nilotinib 0.012 | [3] -0.009 | dasatinib 0.053 | [4] 0.017 | [5] 0.095 | quisinostat -0.084 | tipifarnib -0.041 | [6] 0.018 | [7] -0.032 | [8] -0.011

CWC22 (UniProt Q9HCG8)
active: [1] 0.46
inactive: lapatinib 0.059 | pictilisib -0.027 | crizotinib -0.051 | duvelisib 0.011 | gandotinib -0.207 | tozasertib 0.072 | doramapimod -0.019 | bafetinib -0.088 | [2] -0.109 | nilotinib 0.043 | [3] 0.017 | dasatinib -0.015 | [4] 0.002 | [5] 0.02 | quisinostat 0.015 | tipifarnib 0 | [6] 0.011 | [7] 0.023 | [8] -0.011

DNAAF5 (UniProt Q86Y56)
Sequence of UniProt Q86Y56 (Q86Y56 whole entry, looked up): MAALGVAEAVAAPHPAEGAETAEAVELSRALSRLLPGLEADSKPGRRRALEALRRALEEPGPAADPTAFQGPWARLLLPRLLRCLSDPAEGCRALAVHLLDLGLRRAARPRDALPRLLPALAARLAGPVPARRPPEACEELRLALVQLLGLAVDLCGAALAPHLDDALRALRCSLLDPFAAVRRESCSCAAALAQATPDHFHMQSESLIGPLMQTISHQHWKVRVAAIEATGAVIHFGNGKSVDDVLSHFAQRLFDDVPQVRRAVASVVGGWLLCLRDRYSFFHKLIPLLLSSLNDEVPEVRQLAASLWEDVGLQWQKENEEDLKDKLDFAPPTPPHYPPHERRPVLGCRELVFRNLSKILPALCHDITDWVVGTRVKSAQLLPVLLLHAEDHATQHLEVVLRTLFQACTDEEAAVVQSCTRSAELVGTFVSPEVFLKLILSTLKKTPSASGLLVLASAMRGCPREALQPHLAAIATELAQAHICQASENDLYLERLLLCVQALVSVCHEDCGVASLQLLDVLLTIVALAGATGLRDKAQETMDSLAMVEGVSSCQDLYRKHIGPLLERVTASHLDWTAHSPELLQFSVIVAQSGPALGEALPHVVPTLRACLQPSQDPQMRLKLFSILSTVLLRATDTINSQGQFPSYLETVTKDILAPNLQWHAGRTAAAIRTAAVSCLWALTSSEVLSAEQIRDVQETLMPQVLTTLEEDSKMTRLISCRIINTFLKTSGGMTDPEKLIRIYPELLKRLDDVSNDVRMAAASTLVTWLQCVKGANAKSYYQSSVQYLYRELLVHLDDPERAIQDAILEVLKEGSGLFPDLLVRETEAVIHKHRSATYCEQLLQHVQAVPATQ
inactive: lapatinib -0.03 | pictilisib -0.008 | crizotinib -0.104 | [1] 0.016 | duvelisib 0.021 | gandotinib -0.147 | tozasertib -0.055 | doramapimod 0.024 | bafetinib -0.066 | [2] 0.027 | nilotinib -0.015 | [3] 0.004 | dasatinib -0.118 | [4] -0.024 | [5] 0.007 | quisinostat -0.1 | tipifarnib -0.002 | [6] 0.073 | [7] 0.006 | [8] 0.024

CYCS (UniProt P99999)
Sequence of UniProt P99999 (P99999 whole entry, looked up): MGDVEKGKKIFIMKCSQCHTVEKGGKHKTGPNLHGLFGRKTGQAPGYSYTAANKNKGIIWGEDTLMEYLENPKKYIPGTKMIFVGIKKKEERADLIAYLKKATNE
inactive: lapatinib 0.015 | pictilisib -0.033 | crizotinib 0.036 | [1] -0.054 | duvelisib -0.039 | gandotinib 0.056 | tozasertib -0.004 | doramapimod -0.029 | bafetinib 0.06 | [2] -0.006 | nilotinib 0.014 | [3] -0.038 | dasatinib 0.001 | [4] 0.008 | [5] -0.037 | quisinostat 0.035 | tipifarnib 0.015 | [6] -0.003 | [7] -0.015 | [8] 0.022

CXorf38 (UniProt Q8TB03)
inactive: lapatinib -0.05 | pictilisib -0.017 | crizotinib -0.019 | [1] -0.039 | duvelisib 0.013 | gandotinib 0.037 | tozasertib 0.037 | doramapimod 0.013 | bafetinib -0.018 | [2] -0.033 | nilotinib 0.029 | [3] 0.013 | dasatinib -0.04 | [4] 0.053 | [5] -0.034 | quisinostat 0.004 | tipifarnib 0.002 | [6] 0.006 | [7] 0.049 | [8] 0.009

CKM (UniProt P06732)
Sequence of UniProt P06732 (P06732 whole entry, looked up): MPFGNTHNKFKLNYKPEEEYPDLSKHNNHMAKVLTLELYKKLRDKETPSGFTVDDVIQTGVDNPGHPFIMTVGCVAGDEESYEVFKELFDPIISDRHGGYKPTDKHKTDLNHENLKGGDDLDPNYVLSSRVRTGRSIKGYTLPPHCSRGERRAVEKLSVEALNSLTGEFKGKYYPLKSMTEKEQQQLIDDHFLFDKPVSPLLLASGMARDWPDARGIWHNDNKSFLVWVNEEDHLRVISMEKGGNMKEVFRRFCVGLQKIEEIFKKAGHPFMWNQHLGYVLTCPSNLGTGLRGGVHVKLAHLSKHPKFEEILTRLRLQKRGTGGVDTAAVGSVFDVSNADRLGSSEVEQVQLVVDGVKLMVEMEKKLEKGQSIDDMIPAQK
active: [1] -0.431
inactive: lapatinib -0.041 | pictilisib -0.035 | crizotinib -0.13 | duvelisib 0.087 | gandotinib 0.096 | tozasertib -0.078 | doramapimod -0.019 | bafetinib -0.023 | [2] 0.113 | nilotinib 0.033 | [3] 0 | dasatinib -0.056 | [4] 0.062 | [5] -0.093 | quisinostat -0.175 | tipifarnib -0.072 | [6] 0.068 | [7] -0.025 | [8] 0.007

CIAO2A (UniProt Q9H5X1)
Sequence of UniProt Q9H5X1 (Q9H5X1 whole entry, looked up): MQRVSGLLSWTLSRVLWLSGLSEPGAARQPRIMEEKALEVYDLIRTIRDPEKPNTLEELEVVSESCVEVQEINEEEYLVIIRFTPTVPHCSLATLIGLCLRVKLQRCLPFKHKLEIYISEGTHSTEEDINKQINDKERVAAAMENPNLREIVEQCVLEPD
active: [2] -0.276
inactive: lapatinib 0.007 | pictilisib -0.058 | crizotinib -0.014 | [1] 0.181 | duvelisib -0.01 | gandotinib 0 | tozasertib 0.042 | doramapimod 0.11 | bafetinib -0.015 | nilotinib -0.018 | [3] 0.033 | dasatinib -0.037 | [4] -0.074 | [5] 0.011 | quisinostat 0.011 | tipifarnib -0.067 | [6] -0.004 | [7] -0.027 | [8] -0.038

CKAP5 (UniProt Q14008)
inactive: lapatinib 0.001 | pictilisib 0.013 | crizotinib -0.017 | [1] 0.004 | duvelisib 0.001 | gandotinib -0.053 | tozasertib 0.01 | doramapimod 0.011 | bafetinib 0.005 | [2] 0.015 | nilotinib 0 | [3] 0.002 | dasatinib -0.024 | [4] -0.005 | [5] 0.026 | quisinostat -0.03 | tipifarnib -0.028 | [6] 0.021 | [7] 0.01 | [8] 0.006

COG7 (UniProt P83436)
Sequence of UniProt P83436 (P83436 whole entry, looked up): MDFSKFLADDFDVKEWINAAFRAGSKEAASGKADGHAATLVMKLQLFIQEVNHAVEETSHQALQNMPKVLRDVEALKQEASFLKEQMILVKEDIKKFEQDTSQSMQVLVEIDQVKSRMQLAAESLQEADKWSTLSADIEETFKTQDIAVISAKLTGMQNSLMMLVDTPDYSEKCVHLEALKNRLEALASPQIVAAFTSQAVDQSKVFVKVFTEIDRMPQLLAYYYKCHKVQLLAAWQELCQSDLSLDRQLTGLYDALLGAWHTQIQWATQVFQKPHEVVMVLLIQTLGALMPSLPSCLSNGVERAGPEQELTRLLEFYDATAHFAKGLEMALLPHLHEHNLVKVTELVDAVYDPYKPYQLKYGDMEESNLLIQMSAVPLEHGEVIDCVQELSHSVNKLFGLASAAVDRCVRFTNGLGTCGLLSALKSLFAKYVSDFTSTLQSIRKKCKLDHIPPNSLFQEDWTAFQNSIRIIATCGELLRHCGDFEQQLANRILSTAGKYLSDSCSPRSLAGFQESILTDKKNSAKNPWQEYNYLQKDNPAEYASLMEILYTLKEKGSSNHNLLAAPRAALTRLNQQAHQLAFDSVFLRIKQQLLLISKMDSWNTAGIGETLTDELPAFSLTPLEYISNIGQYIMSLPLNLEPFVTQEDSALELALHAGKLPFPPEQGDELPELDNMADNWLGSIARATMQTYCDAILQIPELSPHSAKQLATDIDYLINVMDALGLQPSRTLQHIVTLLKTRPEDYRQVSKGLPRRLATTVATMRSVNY
inactive: lapatinib -0.014 | pictilisib -0.008 | crizotinib -0.025 | [1] -0.068 | duvelisib -0.01 | gandotinib -0.059 | tozasertib -0.028 | doramapimod 0.028 | bafetinib -0.044 | [2] 0.058 | nilotinib 0.02 | [3] 0.007 | dasatinib -0.089 | [4] 0.011 | [5] 0.024 | quisinostat 0 | tipifarnib -0.001 | [6] 0.033 | [7] -0.019 | [8] 0.001

DARS (UniProt P14868)
Sequence of UniProt P14868 (P14868 whole entry, looked up): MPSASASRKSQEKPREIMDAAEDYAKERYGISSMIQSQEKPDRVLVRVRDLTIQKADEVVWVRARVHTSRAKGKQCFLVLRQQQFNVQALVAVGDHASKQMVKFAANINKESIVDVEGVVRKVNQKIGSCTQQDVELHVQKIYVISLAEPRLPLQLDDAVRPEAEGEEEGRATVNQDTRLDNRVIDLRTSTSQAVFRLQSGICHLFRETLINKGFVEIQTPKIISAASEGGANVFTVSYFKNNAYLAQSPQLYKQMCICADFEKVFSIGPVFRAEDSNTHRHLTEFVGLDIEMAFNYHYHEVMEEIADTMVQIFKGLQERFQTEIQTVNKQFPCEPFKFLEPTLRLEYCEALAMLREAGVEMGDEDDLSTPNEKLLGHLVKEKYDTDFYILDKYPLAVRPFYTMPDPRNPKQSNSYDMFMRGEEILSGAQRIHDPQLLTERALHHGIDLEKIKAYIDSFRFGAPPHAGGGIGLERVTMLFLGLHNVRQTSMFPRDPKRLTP
inactive: lapatinib 0.002 | pictilisib 0 | crizotinib -0.033 | [1] -0.036 | duvelisib 0 | gandotinib -0.081 | tozasertib 0.011 | doramapimod 0.015 | bafetinib -0.011 | [2] 0.008 | nilotinib 0.01 | [3] -0.004 | dasatinib -0.032 | [4] -0.015 | [5] 0.063 | quisinostat -0.007 | tipifarnib 0.01 | [6] 0.044 | [7] -0.008 | [8] 0.002

DMAC2L (UniProt Q99766)
Sequence of UniProt Q99766 (Q99766 whole entry, looked up): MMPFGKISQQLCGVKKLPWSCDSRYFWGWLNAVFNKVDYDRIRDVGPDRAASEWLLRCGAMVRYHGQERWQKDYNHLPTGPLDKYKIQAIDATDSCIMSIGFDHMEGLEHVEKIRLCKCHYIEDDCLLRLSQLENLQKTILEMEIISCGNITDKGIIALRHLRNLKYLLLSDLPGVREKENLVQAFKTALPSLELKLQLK
inactive: lapatinib -0.021 | pictilisib -0.036 | crizotinib 0.012 | [1] -0.048 | duvelisib -0.037 | gandotinib 0.047 | tozasertib 0.087 | doramapimod 0.002 | bafetinib 0.009 | [2] 0.1 | nilotinib -0.021 | [3] 0.001 | dasatinib 0.059 | [4] -0.04 | [5] -0.009 | quisinostat 0.012 | tipifarnib -0.017 | [6] -0.032 | [7] -0.006 | [8] 0.111

COX20 isoform 2 (UniProt Q5RI15)
Sequence of UniProt Q5RI15 (Q5RI15 whole entry, looked up): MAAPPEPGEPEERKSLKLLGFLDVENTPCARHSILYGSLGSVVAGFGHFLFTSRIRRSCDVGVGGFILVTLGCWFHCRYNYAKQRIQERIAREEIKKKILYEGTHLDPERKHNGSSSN
active: [1] 0.455
inactive: lapatinib 0.016 | pictilisib 0.186 | crizotinib 0.054 | duvelisib -0.007 | gandotinib -0.144 | tozasertib -0.053 | doramapimod -0.036 | bafetinib 0.144 | [2] -0.273 | nilotinib 0.051 | [3] -0.023 | dasatinib 0.07 | [4] -0.024 | [5] 0.013 | quisinostat -0.017 | tipifarnib 0.117 | [6] -0.026 | [7] -0.058 | [8] -0.03

DNAJC3 (UniProt Q13217)
Sequence of UniProt Q13217 (Q13217 whole entry, looked up): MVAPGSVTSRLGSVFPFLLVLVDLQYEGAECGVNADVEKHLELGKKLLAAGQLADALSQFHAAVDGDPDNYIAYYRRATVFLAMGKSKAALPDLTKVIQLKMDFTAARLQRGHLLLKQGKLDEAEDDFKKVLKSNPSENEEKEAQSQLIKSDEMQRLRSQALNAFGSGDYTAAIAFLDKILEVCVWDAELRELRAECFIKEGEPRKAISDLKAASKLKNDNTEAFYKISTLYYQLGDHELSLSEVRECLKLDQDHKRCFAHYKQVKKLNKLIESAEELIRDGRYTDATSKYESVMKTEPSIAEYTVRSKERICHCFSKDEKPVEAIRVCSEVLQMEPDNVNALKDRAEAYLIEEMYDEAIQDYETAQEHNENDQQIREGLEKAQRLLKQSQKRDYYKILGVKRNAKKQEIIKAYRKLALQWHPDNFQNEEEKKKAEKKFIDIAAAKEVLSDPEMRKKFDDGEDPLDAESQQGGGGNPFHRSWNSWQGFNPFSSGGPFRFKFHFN
inactive: lapatinib 0.01 | pictilisib -0.015 | crizotinib 0.047 | [1] 0.001 | duvelisib 0.046 | gandotinib 0.012 | tozasertib 0.014 | doramapimod -0.064 | bafetinib -0.002 | [2] -0.014 | nilotinib 0.029 | [3] -0.019 | dasatinib 0.074 | [4] 0.008 | [5] 0.023 | quisinostat 0.11 | tipifarnib -0.085 | [6] -0.055 | [7] 0.012 | [8] 0.005

CHEK2 (UniProt O96017)
Sequence of UniProt O96017 (O96017 whole entry, looked up): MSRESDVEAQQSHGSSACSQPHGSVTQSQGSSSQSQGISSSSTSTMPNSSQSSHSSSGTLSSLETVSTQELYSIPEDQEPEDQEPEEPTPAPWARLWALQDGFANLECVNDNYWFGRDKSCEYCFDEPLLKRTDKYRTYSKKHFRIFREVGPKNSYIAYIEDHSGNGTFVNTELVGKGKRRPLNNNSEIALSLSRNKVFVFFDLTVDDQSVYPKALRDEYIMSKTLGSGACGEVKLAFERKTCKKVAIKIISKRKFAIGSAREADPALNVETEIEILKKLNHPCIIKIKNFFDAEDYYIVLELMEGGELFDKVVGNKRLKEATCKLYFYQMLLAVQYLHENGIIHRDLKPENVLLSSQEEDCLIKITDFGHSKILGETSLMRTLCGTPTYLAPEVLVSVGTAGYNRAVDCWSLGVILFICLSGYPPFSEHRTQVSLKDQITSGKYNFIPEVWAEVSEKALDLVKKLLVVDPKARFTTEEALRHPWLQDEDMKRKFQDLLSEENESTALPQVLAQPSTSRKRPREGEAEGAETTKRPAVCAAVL
inactive: lapatinib 0.08 | pictilisib -0.012 | crizotinib 0.069 | [1] -0.011 | duvelisib 0.002 | gandotinib -0.019 | tozasertib 0.039 | doramapimod 0.018 | bafetinib -0.046 | [2] -0.008 | nilotinib -0.022 | dasatinib 0.04 | [4] -0.007 | [5] 0.05 | quisinostat -0.057 | tipifarnib 0.023 | [7] 0.013 | [8] 0.035
active: [3] 0.285 | [6] 0.326

CSTF2 (UniProt P33240)
Sequence of UniProt P33240 (P33240 whole entry, looked up): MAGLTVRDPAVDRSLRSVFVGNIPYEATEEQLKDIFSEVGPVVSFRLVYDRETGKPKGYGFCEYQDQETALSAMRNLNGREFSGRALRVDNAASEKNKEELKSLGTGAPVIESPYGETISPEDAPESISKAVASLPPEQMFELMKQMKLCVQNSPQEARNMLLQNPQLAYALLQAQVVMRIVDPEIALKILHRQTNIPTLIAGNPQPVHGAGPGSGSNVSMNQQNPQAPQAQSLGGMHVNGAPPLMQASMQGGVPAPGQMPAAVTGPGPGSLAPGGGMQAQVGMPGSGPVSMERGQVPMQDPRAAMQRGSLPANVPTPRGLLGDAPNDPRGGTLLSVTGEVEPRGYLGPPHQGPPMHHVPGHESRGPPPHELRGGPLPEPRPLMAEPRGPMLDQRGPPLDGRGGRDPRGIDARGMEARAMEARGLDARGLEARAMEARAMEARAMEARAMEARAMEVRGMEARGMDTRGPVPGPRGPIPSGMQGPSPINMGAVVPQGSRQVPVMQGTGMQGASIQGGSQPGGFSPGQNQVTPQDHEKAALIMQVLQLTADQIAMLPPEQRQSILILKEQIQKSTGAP
inactive: lapatinib -0.006 | pictilisib -0.049 | crizotinib 0.003 | [1] -0.025 | duvelisib 0.044 | gandotinib 0.051 | tozasertib 0.033 | doramapimod 0.036 | bafetinib 0.03 | [2] -0.001 | nilotinib 0.031 | [3] 0.038 | dasatinib 0.03 | [4] -0.017 | [5] -0.029 | quisinostat 0.033 | tipifarnib -0.021 | [6] -0.013 | [7] -0.007 | [8] 0.052
